# Measurements from PubChem BioAssay (NCATS).
# Values joined by “and” are separate entries in the source; they are usually repeats but may differ in a detail not shown here. Equal values may be shown once. Inconclusive results are not listed. Values without a mark were called inactive. Active and inactive are the calls of the source. The call rests on the fitted dose curve; in most records, active means well fitted inhibition curve with a large enough effect; inconclusive means small, poorly fitted or top-dose-only effect; inactive means flat fitted curve, though single readings scatter.
# How the values were obtained:
# HaCat [1] = test: Cytotoxic Profiling of Annotated Libraries Using Quantitative High-Throughput Screening (AID 1296008); settings: Five cell lines viability, CellTiter-Glo ATP luminescence, 48-72 h; active compounds read low; further: potency means the concentration at half of the fitted maximal effect
# Method in brief: (§1)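 Compounds were pin-transferred onto cells and incubated 48 or 72 hr at 37 degree Celsius, 95% humidity. CellTiter-Glo was added, plates sat 10 min at room temperature, then ATP-coupled luminescence was imaged as the viability read-out.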
# KB-3-1 = test: as above; settings: Five cell lines viability, CellTiter-Glo ATP luminescence, 48-72 h; max response: active compounds read low
# Method in brief: as §1
# NIH3T3 [2] = test: as above; settings: Five cell lines viability, CellTiter-Glo ATP luminescence, 48-72 h; max response: active compounds read low
# Method in brief: as §1
# HACAT [3] = test: qHTS assay to identify novel small-molecules to repurpose for Merkel cell carcinoma treatment (AID 1296009); settings: MCC and control cell lines, CellTiter-Glo viability, 72 h; at 44.8 µM (top of the series)
# Method in brief: (§2)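 Luminescence from CellTiter-Glo, read 10 min after addition at room temperature, reported viability following a 72 hr, 37 degree celsius treatment with NPC or MIPE compounds in titration; values normalized to plate controls.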
# NIH3T3 [4] = test: as above; settings: MCC and control cell lines, CellTiter-Glo viability, 72 h; at 44.8 µM (top of the series)
# Method in brief: as §2
# MCC-13 = test: as above; settings: MCC and control cell lines, CellTiter-Glo viability, 72 h; series mostly up to 46 µM
# Method in brief: as §2
# MCC-26 = test: as above; settings: MCC and control cell lines, CellTiter-Glo viability, 72 h; series mostly up to 46 µM
# Method in brief: as §2
# MKL-1 = test: as above; settings: MCC and control cell lines, CellTiter-Glo viability, 72 h; series mostly up to 46 µM
# Method in brief: as §2
# MKL-2 = test: as above; settings: MCC and control cell lines, CellTiter-Glo viability, 72 h; series mostly up to 46 µM
# Method in brief: as §2
# Further: nearly all actives have a fitted effect of over 60% in size.
# On the % scale 0 is the no-effect control and ±100 the full control effect.
compound,measurement,setting,value
CCN(CC)CCOCCOC(=O)C(CC)(CC)c1ccccc1,outcome,HaCat [1],inactive
same,max response,KB-3-1,-1.64% and -0.0412%
same,max response,NIH3T3 [2],0.0854%
same,outcome,HACAT [3],inactive
C/C(=C\C(=O)OCCCCCCCCC(=O)O)C[C@@H]1OC[C@H](C[C@@H]2O[C@H]2[C@@H](C)[C@H](C)O)[C@@H](O)[C@H]1O,max response,HaCat [1],-2.01%
same,max response,KB-3-1,-2.38%
same,max response,NIH3T3 [2],-3.66%
O=C(O)Cc1cc(I)c(Oc2ccc(O)c(I)c2)c(I)c1,outcome,HaCat [1],inactive
same,max response,KB-3-1,1.68% and -7.08%
same,outcome,NIH3T3 [2],inactive
same,outcome,HACAT [3],inactive
same,outcome,NIH3T3 [4],inactive
COC(=O)CCC[N+](C)(C)C,max response,KB-3-1,-6.27%
CCCC(=O)O,max response,KB-3-1,2.03%
CCCc1nc(C(C)(C)O)c(C(=O)OCc2oc(=O)oc2C)n1Cc1ccc(-c2ccccc2-c2nn[nH]n2)cc1,max response,KB-3-1,-0.562%
O=C[C@H](O)[C@@H](O)[C@@H](O)[C@H](O)CO,max response,KB-3-1,-13.6%
c1ccc(-n2cnnn2)cc1,max response,KB-3-1,0.0496%
CO[C@H]1O[C@@H]2O[C@@]3(C)CC[C@H]4[C@H](C)CC[C@@H]([C@H]1C)[C@@]24OO3,max response,KB-3-1,1.88%
O[C@@H]([C@H](O)[C@H](O)CBr)[C@H](O)CBr,max response,KB-3-1,-3.83%
OCC1(CO)COC(C(Cl)(Cl)Cl)OC1,max response,KB-3-1,16.6%
Cc1ccc(S(=O)(=O)O)cc1C,max response,KB-3-1,7.06%
CC1CC(OC(=O)C(O)c2ccccc2)CC(C)(C)C1 (stereo not given),outcome,HaCat [1],inactive
same,max response,KB-3-1,19.9% and -6.72%
same,max response,NIH3T3 [2],2.78%
same,outcome,HACAT [3],inactive
O=C1c2ccccc2C(=O)c2c1ccc(O)c2O,max response,HaCat [1],4.09%
same,max response,KB-3-1,-6.82%
same,max response,NIH3T3 [2],-5.2%
same,outcome,MCC-13,inactive
same,outcome,MCC-26,inactive
same,outcome,MKL-1,inactive
same,outcome,MKL-2,inactive
C=CC[C@@H]1/C=C(\C)C[C@H](C)C[C@H](OC)[C@H]2O[C@@](O)(C(=O)C(=O)N3CCCC[C@H]3C(=O)O[C@H](/C(C)=C/[C@@H]3CC[C@@H](O)[C@H](OC)C3)[C@H](C)[C@@H](O)CC1=O)[C@H](C)C[C@@H]2OC,max response,KB-3-1,2.3%
CC1(C)S[C@@H]2[C@H](NC(=O)C3(N)CCCCC3)C(=O)N2[C@H]1C(=O)O,max response,KB-3-1,-2.76%
COc1ccc2nc(NC(=O)Nc3ccccc3)sc2c1,outcome,HaCat [1],inactive
same,max response,KB-3-1,36.1%
same,max response,NIH3T3 [2],-17.1%
same,outcome,HACAT [3],inactive
same,outcome,MCC-13,inactive
same,outcome,MCC-26,inactive
same,outcome,MKL-1,inactive
same,outcome,MKL-2,inactive
O=C1CCC(c2ccccc2)(C2CCN(Cc3ccccc3)CC2)C(=O)N1 (stereo not given),max response,KB-3-1,17.5%
CNC(=O)[C@H](Cc1c[nH]c2ccccc12)NC(=O)[C@@H](CC(=O)NO)CC(C)C,max response,KB-3-1,-8.09%
CC(CNC(=O)c1cccnc1)NC(=O)c1cccnc1 (stereo not given),max response,KB-3-1,-1.27%
O=C(O)CCCC/C=C(\c1ccccc1)c1cccnc1,max response,KB-3-1,-9.78%
CN(C)C=Nc1c(I)cc(I)c(CCC(=O)O)c1I,max response,KB-3-1,0.601%
Nc1ccc(N=Nc2ccccc2)c(N)n1,max response,HaCat [1],0.77%
same,max response,KB-3-1,1.52%
same,max response,NIH3T3 [2],-0.826%
same,outcome,MCC-13,inactive
same,outcome,MCC-26,inactive
same,outcome,MKL-1,inactive
same,outcome,MKL-2,inactive
CC(CC=O)CCCC(C)(C)O (stereo not given),max response,KB-3-1,7.65%
C[C@@H]1O[C@@H]1P(=O)(O)O,max response,KB-3-1,-3.35%
CCCCCCCCCCCCOCCCN,max response,KB-3-1,-4.56%
CCOC(=S)SSC(=S)OCC,max response,KB-3-1,4.67%
C[C@@H]1C/C=C/C=C/C=C/C=C/[C@H](O[C@@H]2O[C@H](C)[C@@H](O)[C@H](N)[C@@H]2O)C[C@@H]2O[C@](O)(C[C@@H](O)C[C@H]3O[C@@H]3/C=C/C(=O)O1)C[C@H](O)[C@H]2C(=O)O,max response,KB-3-1,3.94%
CN(C)CCCSc1ccccc1NC(=O)/C=C/c1ccccc1,outcome,HaCat [1],inactive
same,max response,KB-3-1,-0.0858%
same,outcome,HACAT [3],inactive
same,outcome,MCC-13,inactive
same,outcome,MCC-26,inactive
same,outcome,MKL-1,inactive
same,outcome,MKL-2,inactive
Cn1nnnc1SCC1=C(C(=O)O)N2C(=O)[C@@H](NC(=O)[C@H](O)c3ccccc3)[C@H]2SC1,max response,KB-3-1,8.48%
CC(=O)Nc1ccc(NC(=S)NC(=O)c2ccc(C(C)(C)C)cc2)cc1,max response,HaCat [1],-11.2%
same,Potency,KB-3-1,4.11 µM (active)
same,Potency,NIH3T3 [2],16.4 µM (active)
C[C@@H]1O[C@@H](OC[C@H]2O[C@@H](Oc3c(-c4ccc(OCCO)c(OCCO)c4)oc4cc(OCCO)cc(O)c4c3=O)[C@H](O)[C@@H](O)[C@@H]2O)[C@H](O)[C@H](O)[C@H]1O,max response,KB-3-1,-2.8%
CC(C)(C)c1ccc(CN2CCN(C(c3ccccc3)c3ccc(Cl)cc3)CC2)cc1 (stereo not given),outcome,HaCat [1],inactive
same,max response,KB-3-1,1.38% and -2.29%
same,outcome,NIH3T3 [2],inactive
same,outcome,HACAT [3],inactive
same,outcome,NIH3T3 [4],inactive
CCN1\C(=C/C=C/C=C/c2sc3ccccc3[n+]2CC)Sc2ccccc21,Potency,KB-3-1,9.2 µM (active)
NCC[C@H](O)C(=O)N[C@@H]1C[C@H](N)[C@@H](O[C@H]2O[C@H](CN)[C@@H](O)[C@H](O)[C@H]2O)[C@H](O)[C@H]1O[C@H]1O[C@H](CO)[C@@H](O)[C@H](N)[C@H]1O,max response,KB-3-1,3.67%
OC[C@H]1O[C@@H](O[C@H]2[C@H](O)[C@@H](O)[C@H](O)O[C@@H]2CO)[C@H](O)[C@@H](O)[C@@H]1O,max response,KB-3-1,4.72%
COC(=O)c1ccccc1O,max response,KB-3-1,-4.17%
C=C1CC[C@H](O)CC1=C/C=C1\CCC[C@]2(C)[C@@H]([C@H](C)/C=C/[C@H](C)C(C)C)CC[C@@H]12,outcome,HaCat [1],inactive
same,max response,KB-3-1,7.88% and 8.32%
same,outcome,HACAT [3],inactive
C[C@]12CC[C@@H]3c4ccc(OC(=O)c5ccccc5)cc4CC[C@H]3[C@@H]1CC[C@@H]2O,max response,HaCat [1],-1.32%
same,max response,KB-3-1,-12.6%
same,outcome,NIH3T3 [2],inactive
same,outcome,NIH3T3 [4],inactive
CC(=O)Oc1cccc2c1C(=O)c1c(OC(C)=O)cc(C(=O)O)cc1C2=O,outcome,HaCat [1],inactive
same,max response,KB-3-1,-2.72%
same,outcome,HACAT [3],inactive
same,outcome,MCC-13,inactive
same,outcome,MCC-26,inactive
same,outcome,MKL-1,inactive
same,outcome,MKL-2,inactive
C[C@@H]1C[C@H]2[C@@H]3C[C@H](F)C4=CC(=O)C=C[C@]4(C)[C@@]3(Cl)[C@@H](O)C[C@]2(C)[C@H]1C(=O)COC(=O)C(C)(C)C,max response,KB-3-1,41.6%
c1ccc2c(c1)OCC(CN1CCCCC1)O2 (stereo not given),max response,KB-3-1,-16%
CC(C)CCC[C@@H](C)[C@H]1CC[C@H]2[C@@H]3CC[C@@H]4C[C@H](O)CC[C@]4(C)[C@H]3CC[C@]12C,max response,KB-3-1,-12.6%
CCN1C(=O)NC(c2ccccc2)C1=O (stereo not given),max response,KB-3-1,16.5%
CC(C)[C@@H](C)/C=C/[C@@H](C)[C@H]1CC[C@H]2/C(=C/C=C3\C[C@@H](O)CC[C@@H]3C)CCC[C@]12C,max response,KB-3-1,8.4%
CCCCCCCCCCCC(=O)N(CCO)CCO,max response,KB-3-1,-11.5%
C[C@H]1[C@@H](OC(=O)CCC(=O)O)O[C@@H]2OC3(C)CC[C@H]4[C@H](C)CC[C@@H]1[C@@]24OO3,Potency,KB-3-1,16.4 µM (active)
NC(Cc1ccccc1)C(=O)O (stereo not given),max response,KB-3-1,4.99%
CCCC(CCC)C(=O)OC1C[C@H]2CC[C@@H](C1)[N+]2(C)C (stereo not given in full),max response,KB-3-1,11.2% and 16.2%
CC(C)CCC[C@@H](C)[C@H]1CC(=O)C2=C3CC[C@H]4C[C@@H](O)CC[C@]4(C)[C@H]3CC[C@@]21C,max response,KB-3-1,-6.65%
CC(=O)Oc1cccc(C(=O)O)c1OC(C)=O,max response,KB-3-1,-11.2%
Nc1ncnc2c1ncn2CCOCP(=O)(O)O,max response,KB-3-1,-6.33%
O=C(O)c1ccc(NC2OC[C@@H](O)[C@H](O)[C@H]2O)cc1 (stereo not given in full),max response,KB-3-1,-17.7%
CCCCC(CC)CCC(CC(C)C)OS(=O)(=O)O (stereo not given),max response,KB-3-1,11% and -8.89%
CC(C)(C)C(=O)OCC(=O)[C@H]1CC[C@H]2[C@@H]3CCC4=CC(=O)CC[C@]4(C)[C@H]3CC[C@]12C,max response,KB-3-1,-9.73%
O=C(O)C1=C(CSc2nnnn2CS(=O)(=O)O)CS[C@@H]2[C@H](NC(=O)[C@H](O)c3ccccc3)C(=O)N12,max response,KB-3-1,3.59%
C/C=C/C=C/C(=O)O,max response,KB-3-1,5.4%
CN[C@@H]1[C@@H](O[C@H]2O[C@H](CO)[C@@H](N)[C@H](O)[C@H]2O)O[C@H]2C[C@@H](N)[C@@H](O[C@H]3[C@H](O)[C@@H](O)[C@H](N)C[C@@H]3N)O[C@@H]2[C@@H]1O,max response,KB-3-1,9.56%
O=P(O)(O)OC[C@H]1O[C@](O)(COP(=O)(O)O)[C@@H](O)[C@@H]1O,max response,KB-3-1,1.63%
CCCC1C(=O)N2C(N(C)C)=Nc3ccc(C)cc3N2C1=O (stereo not given),max response,KB-3-1,-2.47%
CC1=CC(=C(c2ccc(N)cc2)c2ccc(N)cc2)C=CC1=N,Potency,KB-3-1,10.3 µM (active)
Cn1cc(NC(=O)c2cc(NC(=O)c3cc(NC=O)cn3C)cn2C)cc1C(=O)NCCC(=N)N,max response,KB-3-1,2.85%
CC(C)[C@H](N)C(=O)OCC(CO)OCn1cnc2c(=O)[nH]c(N)nc21 (stereo not given in full),max response,KB-3-1,3.14%
O=C(CCCN1CCN2CCCC2C1)c1ccc(F)cc1 (stereo not given),max response,KB-3-1,3.11%
CC(C)[C@@H](N)C(=O)O,max response,KB-3-1,-13.9%
O=C1c2c(O)cccc2[C@H]([C@@H]2O[C@H](CO)[C@@H](O)[C@H](O)[C@H]2O)c2cc(CO)cc(O)c21,max response,KB-3-1,8.29%
O=C1NC(=O)[C@H]2[C@@H]1[C@@H]1C=C[C@H]2C1,max response,KB-3-1,-8.53%
CC(C)OC(=O)Nc1ccc2nc(-c3cscn3)[nH]c2c1,Potency,KB-3-1,5.8 µM (active)
OC[C@@H](O)C(O)[C@H](O)CO,max response,KB-3-1,2.54%
CC(C)(O/N=C(\C(=O)N[C@@H]1C(=O)N2C(C(=O)[O-])=C(C[n+]3ccccc3)CS[C@H]12)c1csc(N)n1)C(=O)O,max response,KB-3-1,-11.3%
CC(=O)[O][Al][O]C(C)=O,max response,KB-3-1,-5.29%
